Data from the supplement of paper PMC8728848.
This is one part of a sample in which the strongest signals are shown more often than they occur.

How the values were obtained:
Assay in all cases: glycan array binding signal (z-score within array); higher = stronger binding
Settings in all cases: glycan notation: IUPAC condensed, linker removed
[1] = biological target: Fuc(a1-2)Gal(b1-4)GlcNAc(b1-3)Gal(b1-4)GlcNAc
In short: (§1)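 From the Consortium for Functional Glycomics database, 3228 arrays were curated, keeping only those whose protein sequence was available. Binding is given as a within-array Z-score averaged across arrays sharing a protein sequence and across linkers. Negative Z-scores can be read as non-binding.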

[2] = biological target: Fuc(a1-3)[Gal(b1-4)]GlcNAc6S
In short: as §1

[3] = biological target: Gal(a1-4)Gal(b1-4)Glc
In short: as §1

[4] = biological target: Gal(a1-4)GlcNAc
In short: as §1

[5] = biological target: Gal(b1-3)GlcNAc(b1-3)Gal(b1-4)Glc
In short: as §1

[6] = biological target: Gal(b1-4)GalNAc(b1-3)[Fuc(a1-2)]Gal(b1-4)GlcNAc
In short: as §1

[7] = biological target: GlcNAc(b1-4)GlcNAc(b1-4)GlcNAc(b1-4)GlcNAc(b1-4)GlcNAc(b1-4)GlcNAc
In short: as §1

[8] = biological target: Man(a1-2)Man(a1-2)Man(a1-6)[Man(a1-3)]Man
In short: as §1

[9] = biological target: Man(a1-2)Man(a1-3)[Man(a1-2)Man(a1-6)]Man
In short: as §1

[10] = biological target: Man(a1-2)Man(a1-3)[Man(a1-2)Man(a1-6)]Man(a1-6)[Man(a1-2)Man(a1-2)Man(a1-3)]Man
In short: as §1

[11] = biological target: Man(a1-2)Man(a1-6)[Man(a1-3)]Man(a1-6)[Man(a1-2)Man(a1-2)Man(a1-3)]Man
In short: as §1

[12] = biological target: Man(a1-2)Man(a1-6)[Man(a1-3)]Man(a1-6)[Man(a1-2)Man(a1-2)Man(a1-3)]Man(b1-4)GlcNAc(b1-4)GlcNAc
In short: as §1

[13] = biological target: Man(a1-6)Man
In short: as §1

[14] = biological target: Neu5Ac(a2-3)Gal(b1-3)GalNAc(b1-3)Gal(a1-4)Gal(b1-4)Glc
In short: as §1

[15] = biological target: Neu5Ac(a2-3)Gal(b1-3)GalNAc(b1-3)Gal(b1-4)GlcNAc
In short: as §1

[16] = biological target: Neu5Ac(a2-3)Gal(b1-4)GlcNAc(b1-2)Man(a1-3)[Neu5Ac(a2-6)Gal(b1-4)GlcNAc(b1-2)Man(a1-6)]Man(b1-4)GlcNAc(b1-4)GlcNAc
In short: as §1

[17] = biological target: Neu5Ac(a2-3)Gal(b1-4)[Fuc(a1-3)]GlcNAc
In short: as §1

[18] = biological target: Neu5Ac(a2-6)Gal(b1-4)GlcNAc(b1-2)Man(a1-3)[Neu5Ac(a2-6)Gal(b1-4)GlcNAc(b1-2)Man(a1-6)]Man(b1-4)GlcNAc(b1-4)GlcNAc
In short: as §1

[19] = biological target: Neu5Ac(a2-6)Gal(b1-4)GlcNAc(b1-3)Gal(b1-4)GlcNAc
In short: as §1

[20] = biological target: Neu5Ac(a2-8)Neu5Ac(a2-8)Neu5Ac(a2-3)Gal(b1-4)Glc
In short: as §1

[21] = biological target: Gal(b1-3)GalNAc(b1-3)Gal(b1-4)Glc
In short: as §1

[22] = biological target: Gal(b1-4)GlcNAc(b1-2)Man(a1-3)[Gal(b1-4)GlcNAc(b1-2)Man(a1-6)]Man(b1-4)GlcNAc(b1-4)GlcNAc
In short: as §1

[23] = biological target: GlcNAc(b1-2)Man(a1-3)[GlcNAc(b1-2)Man(a1-6)]Man(b1-4)GlcNAc(b1-4)GlcNAc
In short: as §1

[24] = biological target: GlcNAc(b1-3)Gal(b1-4)GlcNAc
In short: as §1

[25] = biological target: Man(a1-2)Man(a1-3)[Man(a1-3)[Man(a1-6)]Man(a1-6)]Man(b1-4)GlcNAc(b1-4)GlcNAc
In short: as §1

[26] = biological target: Man(a1-3)[Man(a1-6)]Man(b1-4)GlcNAc(b1-4)GlcNAc
In short: as §1

[27] = biological target: Neu5Ac(a2-6)Gal(b1-4)GlcNAc(b1-3)Gal(b1-4)[Fuc(a1-3)]GlcNAc(b1-3)Gal(b1-4)[Fuc(a1-3)]GlcNAc
In short: as §1

[28] = biological target: Neu5Ac(a2-6)GalNAc(b1-4)GlcNAc
In short: as §1

B1: Surfactant Protein D (rat); Neck + Carbohydrate Recognition Domain (NCRD) (Rattus norvegicus) (protein)
chain: MLLFLLSALVLLTQPLGYLEAEMKTYSHRTMPSACTLVMCSSVESGLPGRDGRDGREGPRGEKGDPGLPGAAGQAGMPGQAGPVGPKGDNGSVGEPGPKGDTGPSGPPGPPGVPGPAGREGALGKQGNIGPQGKPGPKGEAGPKGEVGAPGMQGSAGARGAGPKGERGVPGERGVPGNTGAAGSAGAMGPQGSPGARGPPGLKGDKGIPGDKGAKGESGLPDVASLRQQVEALQGQVQHLQAAFSQYKKVELFPNGQSVGEKIFKTAGFVKPFTEAQLLCTQAGGQLASPRSAAENAALQQLVVAKNEAAFLSMTDSKTEGKFTYPTGESLVYSNWAPGEPNDDGGSEDCVEIFTNGKWNDRACGEKRLVVCEF
[1]
  glycan array binding signal (z-score): -0.183
[2]
  glycan array binding signal (z-score): 0.145
[3]
  glycan array binding signal (z-score): -0.276
[4]
  glycan array binding signal (z-score): -0.242
[5]
  glycan array binding signal (z-score): -0.194
[6]
  glycan array binding signal (z-score): -0.02
[7]
  glycan array binding signal (z-score): -0.108
[8]
  glycan array binding signal (z-score): 4.11
[9]
  glycan array binding signal (z-score): 3
[10]
  glycan array binding signal (z-score): 13.2
[11]
  glycan array binding signal (z-score): 4.18
[12]
  glycan array binding signal (z-score): 8.4
[13]
  glycan array binding signal (z-score): -0.223
[14]
  glycan array binding signal (z-score): -0.176
[15]
  glycan array binding signal (z-score): -0.198
[16]
  glycan array binding signal (z-score): -0.117
[17]
  glycan array binding signal (z-score): 0.004
[18]
  glycan array binding signal (z-score): 0.111
[19]
  glycan array binding signal (z-score): -0.105
[20]
  glycan array binding signal (z-score): -0.048

B2: Tulipa lectin C-1 (Tulipa hybrid) (protein)
chain: MGMALVVALAVALASTVAGQQNVLLSGNTLANEESLSYGSVKFIMQNDCNLVLYGGGFQSNTASNGKKCTLTLNNNGHLIINDGLTGRVVWRNSNAQNPVGRYAAVLRPAPGTADVAIYGPAIWSTNDEFSYQESGVVPHKLGRETPNLPRMQNLLFSGQTLYGTDGMLSSNDGSTTFELSKCQLSLSLGNEVKWKVAPTVENGKENYCHVRLDHRGHLSLLNDDNVVLFRSIPTNGVEPPIGDYVLIVEKGAGYIYGPPIWNTYDNRRYKVASA
[1]
  glycan array binding signal (z-score): -0.2
[21]
  glycan array binding signal (z-score): -0.226
[22]
  glycan array binding signal (z-score): 5.37
[23]
  glycan array binding signal (z-score): 4.39
[24]
  glycan array binding signal (z-score): -0.23
[25]
  glycan array binding signal (z-score): -0.179
[26]
  glycan array binding signal (z-score): 4.98
[18]
  glycan array binding signal (z-score): 5.26
[27]
  glycan array binding signal (z-score): -0.093
[28]
  glycan array binding signal (z-score): -0.003
